Reference: PubChem BioAssay AID1159580 (chemical genetic matrix, 2015)
Values joined by “and” are separate entries in the source; they are usually repeats but may differ in a detail not shown here. Equal entries are not always repeated. The whole screen tested about 5,500 compounds, of which about 2,000 (36%) were called active. Not shown: some 18% with an inconclusive outcome. Rule as the data show it: active = normalized growth mostly below about 0.91 (no sharp cut-off); inconclusive = no clear call, values can overlap the other calls; inactive = mostly above about 0.92. This is one part of the list.

Experiment: chemical genetic growth profiling, strain panel (AID 1159580);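 also: tested at 20 µM; growth read once vehicle control cultures reached saturation at 30 °C; 1 = growth at the plate median or of vehicle wells; lower values mean less growth of the strain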
Conditions: S. cerevisiae deletion strains, growth OD

Measured: normalized growth

Cc1ccnc(NS(=O)(=O)c2ccc(N)cc2)n1
inactive: locus YAL013W, strain DEP1, hits give low values 1 | locus YAL021C, strain ccr4, hits give low values 0.971 | locus YAL026C, strain drs2, hits give low values 0.994 | locus YAL030W, strain snc1, hits give low values 0.999 | locus YBL061C, strain skt5, hits give low values 0.997 | locus YBR009C, strain hhf1, hits give low values 1.01 | locus YBR021W, strain FUR4, hits give low values 0.994 | locus YBR023C, strain chs3, hits give low values 0.998 | locus YBR171W, strain sec66, hits give low values 1.02 | locus YBR229C, strain ROT2, hits give low values 1 | locus YBR231C, strain swc5, hits give low values 1.01 | locus YBR279W, strain paf1, hits give low values 1.01 | locus YCL011C, strain gbp2, hits give low values 0.969 | locus YCL016C, strain dcc1, hits give low values 0.968 | locus YCL029C, strain bik1, hits give low values 1.02 | locus YCL061C, strain MRC1, hits give low values 1.01 | locus YCL069W, strain vba3, hits give low values 0.998 | locus YCR088W, strain abp1, hits give low values 1 | locus YDL005C, strain med2, hits give low values 1 | locus YDL035C, strain GPR1, hits give low values 1.01 | locus YDL040C, strain nat1, hits give low values 0.999 | locus YDL074C, strain BRE1, hits give low values 0.978 | locus YDL101C, strain DUN1, hits give low values 1.01 | locus YDL134C, strain PPH21, hits give low values 1.01 | locus YDL185W, strain tfp1, hits give low values 0.967 | locus YDL192W, strain arf1, hits give low values 1.02 | locus YDR001C, strain nth1, hits give low values 0.999 | locus YDR069C, strain doa4, hits give low values 1.02 | locus YDR101C, strain arx1, hits give low values 1.01 | locus YDR137W, strain rgp1, hits give low values 1.03 | locus YDR150W, strain NUM1, hits give low values 1 | locus YDR159W, strain sac3, hits give low values 0.968 | locus YDR162C, strain NBP2, hits give low values 1 | locus YDR195W, strain ref2 1 | locus YDR297W, strain sur2, hits give low values 1.01 | locus YDR318W, strain mcm21, hits give low values 1.02 | locus YDR334W, strain swr1, hits give low values 0.995 | locus YDR335W, strain msn5, hits give low values 0.986 | locus YDR388W, hits give low values 1.01 | locus YDR392W, strain spt3, hits give low values 0.887 | locus YDR502C, strain sam2, hits give low values 1.01 | locus YEL003W, strain gim4, hits give low values 1.02 | locus YEL037C, strain rad23, hits give low values 1.01 | locus YEL061C, strain CIN8 (second series), hits give low values 1 | locus YEL061C, strain CIN8, hits give low values 1 | locus YER015W, strain faa2, hits give low values 0.992 | locus YER016W, strain bim1, hits give low values 1.01 | locus YER110C, hits give low values 1.02 | locus YER111C, strain swi4, hits give low values 0.998 | locus YER155C, strain BEM2 (second series), hits give low values 1.02 | locus YER155C, strain BEM2, hits give low values 1 | locus YER167W, strain BCK2, hits give low values 1.01 | locus YFR010W, strain ubp6, hits give low values 1.02 | locus YGL078C, strain dbp3, hits give low values 1.01 | locus YGL086W, strain mad1, hits give low values 1.01 | locus YGL167C, strain pmr1, hits give low values 0.992 | locus YGL173C, strain kem1, hits give low values 1.02 | locus YGL227W, strain vid30, hits give low values 0.999 | locus YGL240W, strain doc1, hits give low values 1.03 | locus YGL248W, strain PDE1, hits give low values 0.998 | locus YGL253W, strain hxk2, hits give low values 0.996 | locus YGR078C, strain PAC10, hits give low values 0.971 | locus YGR135W, strain pre9, hits give low values 1.01 | locus YGR229C, strain SMI1, hits give low values 0.97 | locus YGR252W, strain gcn5, hits give low values 0.984 | locus YHR013C, strain ard1, hits give low values 0.987 | locus YHR027C, strain rpn1, hits give low values 0.999 | locus YHR030C, strain SLT2, hits give low values 1 and 0.973 | locus YHR079C, strain IRE1 (second series), hits give low values 1.01 | locus YHR079C, strain IRE1, hits give low values 0.973 | locus YHR094C, strain hxt1, hits give low values 1.01 | locus YHR129C, strain ARP1, hits give low values 1.01 | locus YHR142W, strain chs7, hits give low values 1 | locus YHR200W, strain rpn10, hits give low values 1.01 | locus YIL066C, strain RNR3, hits give low values 1.01 | locus YIL073C, strain SPO22, hits give low values 1.02 | locus YIL125W, strain kgd1, hits give low values 1 | locus YIR030C, strain dcg1, hits give low values 1.02 | locus YJL092W, strain hpr5, hits give low values 1 | locus YJL095W, strain BCK1 (second series), hits give low values 1 | locus YJL095W, strain BCK1, hits give low values 1.01 and 0.972 | locus YJL115W, strain asf1, hits give low values 0.992 | locus YJL129C, strain trk1, hits give low values 0.996 | locus YJL134W, strain LCB3, hits give low values 1 | locus YJL154C, strain vps35, hits give low values 1.01 | locus YJL164C, strain tpk1, hits give low values 0.968 | locus YJL166W, strain qcr8, hits give low values 1.02 | locus YJL168C, strain set2, hits give low values 1.01 | locus YJL187C, strain SWE1 (second series), hits give low values 1.01 | locus YJR043C, strain POL32, hits give low values 1.01 | locus YJR066W, strain TOR1, hits give low values 0.937
